Compounds with a hit are over-represented: about 3.6% of the library has one in this group of screens.
HSP90 inh: HSP90 refolding inhibition in rabbit reticulocyte lysate. 0.91% of 290,000 active. luciferase refolding luminescence, 3 h. inhibition, % at 5.6 µM;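 active = inhibition above the screen-wide mean plus 3 SD, computed separately per campaign, cut at about 16% in these data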;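 note: inhibitors lower the luminescence because luciferase stays unfolded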
Mdm2-MdmX inh: disrupts the human Mdm2-MdmX interaction; AID 485346; O15151+Q00987; 3% of 330,000 active; SaOS-2 split-luciferase Mdm2/MdmX complementation, luminescence; inhibition, % at 8 µM;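 active = inhibition of at least 50% at 8 µM in the primary screen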
Target sequence (O15151 whole entry, looked up): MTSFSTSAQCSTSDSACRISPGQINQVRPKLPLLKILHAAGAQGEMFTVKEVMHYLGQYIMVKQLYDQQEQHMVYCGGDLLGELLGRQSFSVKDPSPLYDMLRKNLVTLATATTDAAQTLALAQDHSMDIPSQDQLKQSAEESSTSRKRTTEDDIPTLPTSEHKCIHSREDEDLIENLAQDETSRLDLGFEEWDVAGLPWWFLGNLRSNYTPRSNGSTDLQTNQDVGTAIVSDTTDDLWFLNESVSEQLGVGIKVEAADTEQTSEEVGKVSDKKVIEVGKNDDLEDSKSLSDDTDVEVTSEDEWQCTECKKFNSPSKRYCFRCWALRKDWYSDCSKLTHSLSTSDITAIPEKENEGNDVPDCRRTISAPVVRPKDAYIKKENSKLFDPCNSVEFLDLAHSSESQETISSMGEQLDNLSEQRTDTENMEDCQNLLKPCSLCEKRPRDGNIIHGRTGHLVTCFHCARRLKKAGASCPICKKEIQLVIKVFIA
Target sequence (Q00987 whole entry, looked up): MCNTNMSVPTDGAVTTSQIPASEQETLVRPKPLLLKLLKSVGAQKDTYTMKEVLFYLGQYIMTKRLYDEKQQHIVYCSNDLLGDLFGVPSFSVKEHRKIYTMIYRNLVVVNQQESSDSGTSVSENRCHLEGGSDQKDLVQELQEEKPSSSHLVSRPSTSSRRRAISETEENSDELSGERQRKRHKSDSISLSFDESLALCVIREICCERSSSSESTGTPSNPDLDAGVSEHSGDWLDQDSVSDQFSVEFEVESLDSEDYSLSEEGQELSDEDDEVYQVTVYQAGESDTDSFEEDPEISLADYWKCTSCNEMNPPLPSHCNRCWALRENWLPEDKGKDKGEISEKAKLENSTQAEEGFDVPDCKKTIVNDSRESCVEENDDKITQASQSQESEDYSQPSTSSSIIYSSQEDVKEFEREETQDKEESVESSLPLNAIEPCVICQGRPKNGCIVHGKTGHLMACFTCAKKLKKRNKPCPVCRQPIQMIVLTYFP
KKLEB tox: counter-screen for CF NF-kB inhibitors: cytotoxicity. 0.36% of 360,000 active. KKLEB CF airway cells viability, ATPlite luminescence, overnight; stronger effect = lower value; cells stimulated with P. aeruginosa culture filtrate. AID 602141. activity change (cytotoxicity), % at 5 µM;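 active = corrected activity change at or below -50% at 5 µM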
LGR2 antag: inhibitors of bursicon-induced Drosophila LGR2 receptor cAMP signaling | HEK293 LGR2, CRE-luciferase, bursicon-stimulated, 4 h | inhibition, % at 9.99 µM | 0.35% of 380,000 active;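 active = drop in luminescence signal, shown as inhibition above about 50% in the replicate tests, limit read from the data, passing the limit was not always enough; inconclusive = probably only some replicates passing the limit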;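 note: agonist challenge used bursicon conditioned medium at about half maximal strength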
CF NFkB block: inhibitors of cystic fibrosis induced NF-kB. KKLEB NF-kB-GFP reporter, PAF-induced, GFP fluorescence overnight. 0.86% of 360,000 active. inhibition, % at 5 µM;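 active = at least 50% inhibition at 5 µM, scaled per plate between neutral and stimulator controls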;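 note: PAF is a Pseudomonas aeruginosa culture filtrate used as stimulus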
Peg3 prom inh-1: reduces Peg3 promoter-driven luciferase expression in HeLa | HeLa PEG-Prom luciferase reporter, luminescence, overnight | inhibition, % at 20 µM | 1.7% of 360,000 active;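 active = inhibition of at least 50% at 20 µM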
Peg3 prom inh-2: Peg3 promoter inhibition confirmation; inhibition, % at 20 µM; HeLa PEG-Prom luciferase reporter, luminescence, overnight; shares compounds with Peg3 prom inh-1; 84% of 1,300 active; AID 602417;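 active = at 20 µM dose, 40% or more inhibition averaged across four replicates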
CF NFkB inh conf: confirmation of cystic fibrosis induced NF-kB inhibitors. AID 602472. inhibition, % at 5 µM. KKLEB CF airway cells, PAF-induced NF-kB-GFP fluorescence, overnight. shares compounds with CF NFkB block. 64% of 1,300 active; in the data active = inhibition above about 40%;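 note: stimulus PAF is a Pseudomonas aeruginosa filtrate and not platelet activating factor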
A number is an active result; – = inactive; ? = inconclusive; · = no result given.

SMILES | HSP90 inh | Mdm2-MdmX inh | KKLEB tox | LGR2 antag | CF NFkB block | Peg3 prom inh-1 | Peg3 prom inh-2 | CF NFkB inh conf
O=C(Nc1ccc(Cn2cccn2)cc1)c1ccc(COc2ccc(Br)cc2)cc1 | – | – | – | – | – | – | · | ·
COCC(=O)N(C)C[C@@H]1Oc2cc(C3=CCCCC3)ccc2S(=O)(=O)N([C@@H](C)CO)C[C@@H]1C | · | · | · | – | · | · | · | ·
COc1cccc(NC(=O)Nc2nnc(CC(=O)Nc3ccccc3)s2)c1 | – | – | – | – | 57 | – | · | 72
CCCOc1ccc(C(=O)OCCN(CC)CC)cc1N | · | – | – | – | 75 | – | · | –
Oc1c(C(c2ccccc2)N2CCOCC2)ccc2ccccc12 (stereo unspecified) | · | · | – | – | 79 | 56 | · | –
CCC(=O)Nc1ccc(NC(=O)c2ccc3c(c2)OCO3)cc1 | – | – | – | – | – | – | · | ·
O=C(O)CC/C(=C\c1ccc(N2CCCC2)c([N+](=O)[O-])c1)c1nc2ccccc2s1 | – | – | – | – | – | – | · | ·
Cc1ccc(-c2nc(CSCC(=O)N3CCN(c4ccccn4)CC3)c(C)o2)cc1 | – | – | – | – | – | – | · | ·
C[C@@H]1CN([C@H](C)CO)S(=O)(=O)c2ccc(C#CC3CC3)cc2O[C@@H]1CN(C)C(=O)c1ccccn1 | · | · | · | – | · | · | · | ·
Cc1[nH]nc(S(=O)CC(=O)O)c1[N+](=O)[O-] (stereo unspecified) | – | – | – | – | – | 50.6 | – | ·
CN(Cc1cc(Cl)cc(Cl)c1O)Cc1c(O)ccc2ccccc12 | · | · | – | – | 59 | – | · | –
CN(C)C=Nc1c(C(=O)c2ccccc2)sc2nccc(N(C)C)c12 | – | – | – | – | 53 | – | · | 57
Cc1ccc(Nc2nc(-c3ccc(S(=O)(=O)N4CCCC4)cc3)cs2)cc1C | – | – | – | · | – | – | · | ·
C[C@@H](NC(=O)c1coc(=O)c(Br)c1)c1ccccc1 | – | – | – | · | 74 | 99 | · | 60
O=c1cc(O)c2sc(Nc3cccc(C(F)(F)F)c3)nc2[nH]1 | – | – | – | – | – | – | · | ·
O=C([C@H]1N[C@H]2c3ccc(C4=CCCCC4)c(=O)n3C[C@H]2[C@@H]1CO)N1CCc2ccccc2C1 | · | · | · | – | · | · | · | ·
C[C@@H]1CN([C@@H](C)CO)C(=O)c2cc(NC(=O)Cc3ccccc3)ccc2O[C@@H](C)CCCCO[C@H]1CN(C)C | · | · | · | – | · | · | · | ·
O=C(CCl)N1N=C(c2ccco2)CC1c1cccs1 (stereo unspecified) | – | · | – | · | 58.2 | 90.0 | 77.9 | –
C[C@@H]1C[C@H]2[C@@H]3CCC4=CC(=O)C=C[C@]4(C)[C@@]3(F)[C@@H](O)C[C@]2(C)[C@@]1(O)C(=O)CO | · | – | – | – | 71 | – | · | –
CN1C[C@H]2[C@@H](c3ccccc31)[C@H](CO)N2C(=O)C1CCCCC1 | · | · | · | – | · | · | · | ·
Cc1cc2cc(CCNC(=O)C(=O)c3c[nH]c4ccccc34)c(=O)[nH]c2cc1C | – | – | – | – | 59.2 | 59.2 | 59.3 | 52.2
CC(=O)C(=Cc1cccc(C#N)c1)C(=O)c1ccccc1 | · | · | – | – | 56.0 | 104.2 | – | –
CCSc1nsc(NC(=O)Nc2cccc(OC)c2)n1 | – | – | – | – | 70 | – | · | 53
CCC1(O)C(=O)OCc2c1cc1n(c2=O)Cc2cc3cc(O)ccc3nc2-1 (stereo unspecified) | · | · | – | 94.9 | 83.9 | 62.7 | 52.0 | 109.8
CCCCN1C(=O)C(O)(CC(=O)c2c(C)n[nH]c2C)c2cc(Br)ccc21 (stereo unspecified) | – | – | – | – | – | – | · | ·
SMILES | HSP90 inh | Mdm2-MdmX inh | KKLEB tox | LGR2 antag | CF NFkB block | Peg3 prom inh-1 | Peg3 prom inh-2 | CF NFkB inh conf
CCC(=O)N1CC(=O)N2[C@H](C1)[C@H](c1ccc(C#Cc3cccnc3)cc1)[C@@H]2CO | · | · | · | – | · | · | · | ·
Cn1cnc([N+](=O)[O-])c1Sc1nc(N)nc2c1ncn2C1OC(CO)C(O)C1O (stereo unspecified) | · | · | – | – | – | 61.3 | 64.2 | ·
Cc1ccc(-n2cc(-c3ccccc3)c3c(N4CCOCC4)ncnc32)cc1 | – | · | – | – | 84.5 | 66.8 | 62.5 | 87.1
CCCNC(=O)N1CC2(CN(S(=O)(=O)CC)C2)c2c(n(C)c3cc(OC)ccc23)[C@H]1CO | · | · | · | – | · | · | · | ·
NC(=O)c1ccc(NC(=O)Nc2ccc3c(c2)OCO3)cc1 | – | – | – | – | – | – | · | ·
O=C1C=CC(=O)N1c1ccc(-c2nc3ccccc3o2)cc1 | · | · | – | · | 50.8 | 108.0 | 97.3 | –
Cc1ccc2cc(/C=C/C(=O)c3ccco3)c(Cl)nc2c1 | – | – | – | · | 64 | – | · | –
COc1ccc(S(=O)(=O)N(C)C[C@@H]2Oc3ccc(NS(=O)(=O)c4ccccc4)cc3C(=O)N([C@H](C)CO)C[C@@H]2C)cc1 | · | · | · | – | · | · | · | ·
NC(Cc1ccc(F)cc1)c1csc(Nc2cc(Oc3ccccc3)ncn2)n1 (stereo unspecified) | · | · | – | – | – | 79.2 | 82.8 | ·
CCC1=C(CC2NCCc3ccccc32)CC2c3cc(OC)c(OC)cc3CCN2C1 (stereo unspecified) | · | · | – | 70.5 | 63.3 | 61.5 | 79.5 | 72.3
COc1cccc(C(=O)Nc2ccc3c(c2)C(=O)N(C)[C@@H]2CC[C@@H](CC(=O)NCC(F)(F)F)O[C@@H]2CO3)c1 | · | · | · | – | · | · | · | ·
Cn1cccc1/C=C1\SC(=Nc2ccccc2)NC1=O | – | – | – | – | – | – | · | ·
CCC(C(=O)OCC(=O)C1(O)CCC2C3CCC4=CC(=O)CCC4(C)C3C(O)CC21C)C(C)C (stereo unspecified) | · | · | – | – | 56.4 | – | · | –
CC(=O)N(C)C[C@@H]1Oc2cc(-c3ccc(C)cc3)ccc2S(=O)(=O)N([C@H](C)CO)C[C@H]1C | · | · | · | – | · | · | · | ·
CC(Sc1nc2ncc(Cl)cc2[nH]1)C(=O)Nc1ccccc1[N+](=O)[O-] (stereo unspecified) | · | · | – | – | 53 | – | · | –
Cn1cncc1C#Cc1c(C=O)n(C)c2ccccc12 | · | – | – | – | – | – | · | ·
CNC(=O)COC(=O)c1ccccc1C(=O)c1ccc(Cl)c([N+](=O)[O-])c1 | – | · | – | 102.4 | 90.5 | 100.1 | 98.9 | 111.7
C[C@@H]1CN([C@H](C)CO)C(=O)c2cc(NS(=O)(=O)c3ccc(Cl)cc3)ccc2O[C@@H]1CN(C)Cc1ccc(C(=O)Nc2ccccc2N)cc1 | · | · | · | – | · | · | · | ·
COc1ccc(-c2cc(C(=O)Nc3ccc(Cl)cc3Cl)c3ccccc3n2)cc1OC | – | – | – | – | – | – | · | ·
CN(C)c1ccc(C(C(=O)NCc2ccccc2)N(Cc2ccco2)C(=O)c2snc(C(N)=O)c2N)cc1 (stereo unspecified) | – | · | – | ? | 98.8 | 60.6 | 45.1 | 88.9

Compound activity deposited in PubChem by several laboratories.
